Reference: PubChem BioAssay (NCATS)
Where “and” joins values, the source holds several entries; their conditions need not be identical. Equal entries are not always repeated. Results filed as inconclusive are left out. A call without a number means that no potency is given here. Calls of active or inactive are those of the source. Calls follow the shape of the dose curve; as a rule, active = well fitted cell-killing curve with a large enough effect; inconclusive = small, poorly fitted or top-dose-only effect; inactive = no such curve, though single readings can be large or run the other way.

Test: qHTS of pediatric cancer cell lines to identify multiple opportunities for drug repurposing: Primary screen for MG 63 (6-TG R) cells (AID 1347105); also: nearly all actives have a fitted effect of over 50% in size
Details: MG 63 (6-TG R) viability, CellTiter-Glo, 48 h; series mostly up to 46 µM
Procedure, shortened: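 Primary screen of approved and investigational compounds on cells in growth media at 37 degrees C, 5% CO2. MIPE set at 11-point and NPC set at 8-point dilutions; viability scored by ATP-based luminescence at 48 hours.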
Potency is read from the fitted curve at half-maximal effect.

Compound	Potency
COC1CCC(N(C(=O)C2CCC(C)CC2)c2cc(C3=CCCCC3)sc2C(=O)O)CC1 (stereo not drawn)	inactive
CCc1ccc(C=C2SC(=S)NC2=O)cc1	inactive
NS(=O)(=O)c1cccc2c1C(=O)c1cccc(O)c1C2=O	2.35 µM (active)
Cc1nnc(C(C)C)n1C1C[C@H]2CC[C@@H](C1)N2CC[C@H](NC(=O)C1CCC(F)(F)CC1)c1ccccc1 (stereo partly drawn)	inactive
Cc1nc(N)sc1-c1ccnc(Nc2ccc(N3CCOCC3)cc2)n1	5.9 µM (active)
O=C(CCCCCCC(=O)Nc1ccccc1)NO	3.35 µM (active) and 3.72 µM (active)
CC(C)NCC(O)COc1cccc2[nH]ccc12 (stereo not drawn)	inactive
O=C1NC(=O)C(c2ccccc2)(c2ccccc2)N1	inactive
CON=C(C(=O)N[C@@H]1C(=O)N2C(C(=O)OCOC(=O)C(C)(C)C)=C(C=Cc3scnc3C)CS[C@H]12)c1csc(N)n1	inactive
c1cc(-c2sc(-c3ccncc3)c(-c3ccncc3)c2-c2ccncc2)ccn1	inactive
CN1C[C@H]2c3ccccc3Oc3ccc(Cl)cc3[C@@H]2C1	inactive
Clc1ccc(C(c2ccc(Cl)cc2)n2cc[n+](CC(OCc3ccc(Cl)cc3Cl)c3ccc(Cl)cc3Cl)c2)cc1 (stereo not drawn)	23.5 µM (active)
OC[C@@H](O)[C@H](O)[C@H](O)[C@@H](O)CO	inactive
C=C1C(=O)[C@@]23C(CC[C@@H]1[C@H]2O)[C@@]12CO[C@]3(O)[C@@H](O)[C@@H]1C(C)(C)CC[C@@H]2O (stereo partly drawn)	4.69 µM (active)
CC(C)n1nc(-c2ccc3oc(N)nc3c2)c2c(N)ncnc21	0.0007 µM (active)
C[C@]12CCC3c4ccc(O)cc4CCC3C1CCC2=O (stereo partly drawn)	inactive
CCOC1OC(=O)C[C@H]1NC(=O)[C@@H]1CCCN1C(=O)[C@@H](NC(=O)c1ccc(N)c(Cl)c1)C(C)(C)C (stereo partly drawn)	inactive

Compound	Potency
CC(C)(C)c1cc(C(=O)O)c(NC(=O)Nc2ccc3[nH]ncc3c2)s1	inactive
CC(C)C(C)C=CC(C)C1CCC2C3=CC=C4CC(O)CCC4(C)C3CCC21C (stereo not drawn)	inactive
C=C1C(=O)OC(CCCCCCCC)C1C(=O)O (stereo not drawn)	inactive
O=C(NCCN1CCOCC1)c1ccc(Cl)cc1	inactive
Oc1ccc(C2CCN(c3ccnc4ccccc34)CC2)cc1O	inactive
CC1(C)CCC(CN2CCN(c3ccc(C(=O)NS(=O)(=O)c4ccc(NCC5CCOCC5)c([N+](=O)[O-])c4)c(Oc4cnc5[nH]ccc5c4)c3)CC2)=C(c2ccc(Cl)cc2)C1	11.8 µM (active)
NC1CCC(Nc2nc(Nc3ccc(C(=O)N4CCCCC4)cc3)c3ncn(-c4cccc(F)c4)c3n2)CC1 (stereo not drawn)	inactive
NC1=N[C@@]2(c3cc(NC(=O)c4ccc(F)cn4)ccc3F)COC[C@@H]2CS1	23.5 µM (active)
CCc1ccc(OCc2ccccc2C(=O)Nc2ccc3nc(C)cc(N)c3c2)cc1	7.43 µM (active)
COc1ccc2c3c1OC1C[C@@H](O)C=C[C@@]31CCN(C)C2 (stereo partly drawn)	inactive
O=c1[nH]cnc2c1ncn2[C@H]1CC[C@@H](CO)O1	inactive
CC#CCn1c(N2CCC[C@@H](N)C2)nc2c1c(=O)n(Cc1nc(C)c3ccccc3n1)c(=O)n2C	inactive
CC(C)(C(=O)NCC(F)(F)C(F)(F)F)C(=O)N[C@@H]1C(=O)Nc2ccccc2-c2ccccc21	inactive
CCCCCCCCCCCC1=C(O)C(=O)C=C(O)C1=O	2.96 µM (active)
OC[C@H]1O[C@@H](n2cnc3c2NC=NC[C@@H]3O)C[C@H]1O	inactive
O=C1c2ccccc2-[n+]2ccc3c([nH]c4ccccc43)c21	2.96 µM (active)
